Data on 73 molecules can be found in PubChem BioAssay AID504374 (National Center for Advancing Translational Sciences (NCATS), 2011).

Where “and” joins values, the source holds several entries; their conditions need not be identical. Equal entries are not always repeated. Among all 1,500 compounds or so, about 100 (6.7%) were called active. A call without a number means that no potency is given here. Roughly 7% stayed inconclusive and do not appear here. The call rests on the fitted dose curve; in most records, active means well fitted inhibition curve with a large enough effect; inconclusive means small, poorly fitted or top-dose-only effect, or effect the other way; inactive means flat fitted curve, though single readings scatter. This excerpt belongs to a sample that is enriched for actives.
Potency means the concentration at half of the fitted maximal effect.

Sequence of Runt-related transcription factor 1 (Homo sapiens) + Core-binding factor subunit beta (Homo sapiens) (Q01196 whole entry, looked up): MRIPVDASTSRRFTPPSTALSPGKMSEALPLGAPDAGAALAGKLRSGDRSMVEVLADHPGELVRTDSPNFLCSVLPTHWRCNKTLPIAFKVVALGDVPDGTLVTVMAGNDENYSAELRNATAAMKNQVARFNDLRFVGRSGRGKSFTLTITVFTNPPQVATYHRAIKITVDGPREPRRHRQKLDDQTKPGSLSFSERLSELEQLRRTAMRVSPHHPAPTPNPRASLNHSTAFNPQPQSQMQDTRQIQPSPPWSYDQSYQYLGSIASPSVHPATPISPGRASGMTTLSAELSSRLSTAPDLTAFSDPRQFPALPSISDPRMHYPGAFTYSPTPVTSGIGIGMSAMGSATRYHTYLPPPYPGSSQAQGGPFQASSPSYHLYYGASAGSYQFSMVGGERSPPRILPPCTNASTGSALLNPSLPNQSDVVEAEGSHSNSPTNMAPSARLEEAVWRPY
Sequence of Runt-related transcription factor 1 (Homo sapiens) + Core-binding factor subunit beta (Homo sapiens) (Q13951 whole entry, looked up): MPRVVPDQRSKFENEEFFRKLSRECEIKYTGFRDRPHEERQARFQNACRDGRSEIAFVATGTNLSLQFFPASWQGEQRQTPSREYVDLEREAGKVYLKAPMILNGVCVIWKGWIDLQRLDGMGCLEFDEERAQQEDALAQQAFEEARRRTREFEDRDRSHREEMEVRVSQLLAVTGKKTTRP

This assay has as its target Runt-related transcription factor 1 (Homo sapiens) + Core-binding factor subunit beta (Homo sapiens) (UniProt Q01196+Q13951). Kind of assay: qHTS Assay for Compounds Blocking the Interaction Between CBF-beta and RUNX1 for the Treatment of Acute Myeloid Leukemia: Hit Validation. Further: nearly all actives have a fitted effect of over 60% in size. Particulars: AlphaScreen CBFb-His/RUNX1-biotin binding; series mostly up to 59.8 µM. From the text:
NIH Chemical Genomics Center [NCGC]
NIH Molecular Libraries Probe Production centers Network [MLPCN]
Assay Submitter (PI): Paul Liu
Core Binding Factor (CBF) abnormalities are associated with 20-25% of all acute myeloid leukemias (AML), of which 5-10% are further sub classified as acute myelomonocytic leukemia with eosinophilia, also known as M4Eo in the FAB classification scheme. This subtype of leukemia is usually associated with chromosome 16 inversion (p13:q22). Chromosome 16 inversion results in formation of the fusion oncogene CBFB-MYH11, which encodes the fusion protein CBF-beta-SMMHC.
It has been hypothesized that the interference of CBF-beta and RUNX1 binding could have therapeutic implications for patients with CBF mediated leukemias. We developed a CBF-beta and RUNX1 binding assay in AlphaScreenTM format and optimized it for high throughput screening to search for inhibitors. The goal of this project is to screen MLPCN's compound collection (MLSMR) for identifying the inhibitors of the interaction between CBF-beta and RUNX1 proteins as research probes. If these probes work well in the animal models, the ultimate goal of this project is to development a new drug treatment for this disease.
This assay can not be used to assess how apparent inhibitors interfere with protein binding, and whether inhibitors specifically bind to either protein. Disruption of this protein-protein interaction, through any mechanism, is the intended target activity.
The present data set was run to confirm the activity of hits from the primary screen.
NCGC Assay Protocol Summary:
Step, Parameter, Description
(1) Reagent, 3 uL CBFb-His/RUNX1-biotin mix incubated together for 20 minutes at room temperature (30 nM each)
(2) Compound or control, 23 nL compound stock solution
(3) Incubation, 15 minutes at Room temperature
(4) Reagent, 1 uL 50 ng each of beads (Nickel beads and streptavidin beads)
(5) Incubation, 90 minutes at Room temperature
(6) Detection, Excitation=365 nm Emission=440 nm, Envision reader in AlphaScreenTM mode
Keywords: MLSMR, MLPCN, NIH Roadmap, qHTS, NCGC, Core binding factor, CBF, CBF-beta, Acute myeloid leukemia
Background: qHTS replaces the single test concentration by a dilution series.
In the case of `O=C(O)CCCCC1SCC2NC(=O)NC21` (stereo not drawn), the Potency was 0.0562 µM (active).

Take `COc1cccc(C(=O)N2CCC3(CC2)OCCO3)c1`: the Potency result is “inactive”.

In the case of `O=C(OCC1O[C@@H](OC(=O)c2cc(O)c(O)c(O)c2)[C@@H](OC(=O)c2cc(O)c(O)c(O)c2)[C@@H](OC(=O)c2cc(O)c(O)c(O)c2)[C@@H]1OC(=O)c1cc(O)c(O)c(O)c1)c1cc(O)c(O)c(O)c1` (stereo partly drawn), the Potency was 0.0631 µM (active).

For the molecule `O=c1c2ccccc2nc(Cc2cccc([N+](=O)[O-])c2)n1-c1ccc(O)cc1`, the Potency result is “inactive”.

In the case of `CC[n+]1c(-c2ccccc2)c2cc(N)ccc2c2ccc(N)cc21`, the Potency is 0.499 µM (active).

As to `CCCCCCn1c(O)c(C=Nc2ccccc2N2CCOCC2)c(=O)[nH]c1=S`, the Potency result was “inactive”.

Consider `CC(C)[C@H]1C(=O)N2CCC[C@H]2[C@]2(O)O[C@](NC(=O)[C@@H]3C=C4c5cccc6[nH]cc(c56)C[C@H]4N(C)C3)(C(C)C)C(=O)N12`, for which the Potency was 6.87 µM (active).

As to `CCCC(=O)c1ccc(CP(=O)(OCC)OCC)o1`, the Potency result is “inactive”.

On to `CCC(=NCc1cccnc1)c1c(O)n(-c2ccccc2C)c(=O)[nH]c1=O`, for which the Potency entry was “inactive”.

Turning to `CCCCc1ccc(C(=O)O)nc1`, the Potency is 6.31 µM (active).

Consider `CC(=O)Nc1ccc([As](=O)(O)c2ccc([N+](=O)[O-])cc2)cc1`, for which the Potency entry was “inactive”.

On to `Cn1c(O)c(C(=Nc2ccc(F)cc2)c2ccccc2Cl)c(=O)n(C)c1=O`, for which the Potency entry is “inactive”.

Consider `COCc1cc(OC(=O)N(C)C)nc(-c2ccccc2)n1`, for which the Potency result is “inactive”.

As for `O=c1[nH]c(=S)[nH]c(O)c1N=Nc1cccc(S(=O)(=O)N2CCOCC2)c1`, the Potency entry was “inactive”.

In the case of `CCC1(C(=O)c2ccc(C)cc2)C2c3ccccc3OC(=O)C21C(=O)O` (stereo not drawn), the Potency entry was “inactive”.

On to `CCCCn1c(O)c(C(CC)=NCCCn2ccnc2)c(=O)[nH]c1=O`, for which the Potency entry is “inactive”.

Take `CCN1CCN(c2nc([N+](=O)[O-])nn2C)CC1`: the Potency entry was “inactive”.

`Cc1cc(C(=O)Nc2ccccc2)nn1C(C)(C)C`: the Potency entry was “inactive”.

Take `CCOC(=O)[C@]1(C#N)[C@@H]2C=CC(C(N)=O)=CN2[C@@H](C(N)=O)[C@@H]1c1ccc(F)cc1`: the Potency result was “inactive”.

In the case of `Clc1ccccc1CN1CCN(c2cccc3[nH]ccc23)CC1`, the Potency entry was “inactive”.

In the case of `CCCCCCn1c(O)c(/C=N/N2CCCCCC2)c(=O)[nH]c1=O`, the Potency entry was “inactive”.

As to `Cn1c(O)c(C(=Nc2ccc(F)cc2)c2ccccc2)c(=O)n(C)c1=O`, the Potency result is “inactive”.

Take `COc1cc(CN=Cc2c(O)n(C(C)(C)C)c(=O)[nH]c2=O)cc(OC)c1`: the Potency result is “inactive”.

As to `CC(C)OP(=O)(Oc1ccc(C(O)C(Cl)(Cl)Cl)cc1)OC(C)C` (stereo not drawn), the Potency entry was “inactive”.

For `O=c1[nH]c(=S)[nH]c(O)c1/C=N/N1CCOCC1`, the Potency result is “inactive”.

Take `CCn1nc(-c2ccccc2)nc2c(=O)n(C)c(=O)nc1-2`: the Potency was 1.12 µM (active).

With `CCN1CCc2ccccc2C1`, the Potency result was “inactive”.

Turning to `CC[N+](C)(CC)CCC[n+]1c(-c2ccccc2)c2cc(N)ccc2c2ccc(N)cc21`, the Potency was 1.12 µM (active).

For the molecule `CCC(=NCc1cc(OC)cc(OC)c1)c1c(O)n(C2CCCCC2)c(=O)[nH]c1=O`, the Potency result is “inactive”.

Regarding `CC1CN=C(Nc2ccc(F)c(Cl)c2)S1` (stereo not drawn), the Potency result was “inactive”.

For `CN1CCN(c2nc(N)cc(=O)[nH]2)CC1`, the Potency entry is “inactive”.

As for `Cn1c(O)c(/C=N/N2CCOCC2)c(=O)[nH]c1=S`, the Potency entry is “inactive”.

`N=Cc1c(O)n(-c2ccccc2)c(=O)n(-c2ccccc2)c1=O`: the Potency result was “inactive”.

Regarding `COCc1cc(OC(=O)N(C)C)nc(-c2ccc(C)c(Cl)c2)n1`, the Potency result was “inactive”.

On to `NC(Cc1cc(O)c(O)cc1O)C(=O)O` (stereo not drawn), for which the Potency was 2.51 µM (active).

Take `COc1ccc(CN2C(=O)NC(=O)/C(=C/c3ccc(OC)c(OC)c3OC)C2=O)cc1`: the Potency result was “inactive”.

On to `CCC(C)n1c(O)c(C=NCCc2ccccc2)c(=O)[nH]c1=S` (stereo not drawn), for which the Potency result is “inactive”.

As to `CCCCn1c(O)c(/C=N/N2CCOCC2)c(=O)[nH]c1=S`, the Potency result was “inactive”.

With `C/C=C/CC1(CC)C(=O)NC(=S)NC1=O`, the Potency entry is “inactive”.

As for `Cn1c(O)c(C=NCCN2CCN(C(=O)Nc3ccccc3)CC2)c(=O)n(C)c1=O`, the Potency result is “inactive”.

As to `C=CCn1c(O)c(C(C)=NCC2CCCO2)c(=O)[nH]c1=O` (stereo not drawn), the Potency result was “inactive”.

In the case of `CCC(=Nc1cccc(C(F)(F)F)c1)c1c(O)n(C)c(=O)n(C)c1=O`, the Potency result was “inactive”.

As for `CCCCn1c(O)c(/C=C2/C=CC=N2)c(=O)[nH]c1=O`, the Potency entry was “inactive”.

With `C=CCn1c(O)c(C(C)=Nc2ccc3c(c2)CCC3)c(=O)[nH]c1=O`, the Potency entry is “inactive”.

On to `O=C1C=CC(=O)c2c(O)cccc21`, for which the Potency was 4.47 µM (active).

With `O=C(O)COc1ccccc1/C=C1\C(=O)NC(=O)N(CCC2=CCCCC2)C1=O`, the Potency result is “inactive”.

As for `CCOC(=O)C(O)(c1ccc(NC(=O)c2ccc(Cl)c(Cl)c2)cc1)C(F)(F)F` (stereo not drawn), the Potency entry was “inactive”.

On to `CCC(=NCc1ccco1)c1c(O)n(-c2ccccc2C)c(=O)[nH]c1=O`, for which the Potency entry is “inactive”.

For the molecule `Cc1cc(OC(=O)N(C)C)nc2c1c(C)nn2C`, the Potency result was “inactive”.

For `CC(C)[C@@]1(NC(=O)[C@H]2CC3c4cccc5[nH]cc(c45)C[C@H]3N(C)C2)O[C@@]2(O)C3CCCN3C(=O)[C@@H](Cc3ccccc3)N2C1=O` (stereo partly drawn), the Potency is 25 µM (active).

Turning to `CN(N=O)c1ccc(O)c(O)c1`, the Potency is 1.26 µM (active).

For the molecule `CC(C)C[C@H]1C(=O)N2CCCC2[C@]2(O)O[C@](NC(=O)[C@@H]3C=C4c5cccc6[nH]cc(c56)CC4N(C)C3)(C(C)C)C(=O)N12` (stereo partly drawn), the Potency was 7.91 µM (active) and 7.05 µM (active).

`CN1C(=O)C(=Cc2cccnc2)C(=O)N(C)C1=O`: the Potency result was “inactive”.

`O=c1[nH]c(=S)n(-c2ccc(F)cc2)c(O)c1/C=N/N1CCOCC1`: the Potency entry is “inactive”.

Take `CCCCNC(=O)Oc1c(Br)cc2sc(=O)oc2c1Br`: the Potency is 6.12 µM (active).

Regarding `Cc1cccc(N2C(=O)NC(=O)/C(=C\c3ccc(N4CCOCC4)cc3)C2=O)c1`, the Potency result is “inactive”.

`Cc1onc(-c2c(Cl)cccc2Cl)c1C(=O)Nc1ccc2c(C(F)(F)F)cc(=O)oc2c1`: the Potency result is “inactive”.

For `C[C@H]1CC[C@H]2NCCN[C@H]2C1`, the Potency result was “inactive”.

As to `Cc1cccc(-n2c(O)c(/C=N/Nc3nc4c(c(=O)n(C)c(=O)n4C)n3C)c(=O)[nH]c2=S)c1`, the Potency is 0.891 µM (active).

With `COP(=O)(Cc1ccc(C#N)o1)OC`, the Potency result is “inactive”.

On to `Cc1cc(OC(=O)N(C)C)nc(-c2ccc(C)c(Cl)c2)n1`, for which the Potency entry was “inactive”.

Consider `CC(C)C(N)C(=O)OCCOCn1cnc2c(=O)[nH]c(N)nc21` (stereo not drawn), for which the Potency is 0.705 µM (active).

Consider `CCn1c(O)c(C=NCCN2CCOCC2)c(=O)[nH]c1=S`, for which the Potency entry was “inactive”.

For `Cc1ccc(-n2c(O)c(C=N)c(=O)n(-c3ccc(C)cc3)c2=O)cc1`, the Potency entry was “inactive”.

For `CC(=O)CC(c1ccccc1[N+](=O)[O-])c1c(O)c2ccccc2oc1=O` (stereo not drawn), the Potency entry is “inactive”.

On to `O=C1/C(=C\c2cccnc2)N2CCC1CC2`, for which the Potency result is “inactive”.

Take `CNC(=O)O/N=C(\C)Cc1nnn(-c2cc(C)on2)n1`: the Potency entry was “inactive”.

For the molecule `CNC(=O)Oc1ccc(N(C)C)cc1C(C)C`, the Potency entry is “inactive”.

Consider `Cc1nc(SCc2c(Cl)cccc2Cl)nc(OC(=O)N(C)C)c1C`, for which the Potency entry was “inactive”.

For `CCCC(=O)c1cc(CP(=O)(OCC)OCC)oc1C`, the Potency entry is “inactive”.

In the case of `CC(C)(C)n1cc(C(=O)c2ccccc2)cc1-c1ccccc1`, the Potency result was “inactive”.

For the molecule `CN(N=O)c1cc(O)ccc1O`, the Potency entry is “inactive”.

Turning to `CCOP(=O)(Cc1cc(C(C)=O)c(C)o1)OCC`, the Potency result is “inactive”.
